# Results as given in PubChem BioAssay (EPA / NIEHS).
# Records with an inconclusive call do not appear. The source made the active and inactive calls. How the source made its calls: active means hit-call score of the fitted dose curve at least 0.9, where 1 is the maximum; inconclusive means response in the unintended direction; inactive means score below 0.9.
# Legend:
# [1] = molecular target: Estrogen receptor (Homo sapiens) (UniProt P03372); assay: ATG_hERa_XSP1: Attagene TRANS-FACTORIAL Multi-Species (XSP1) HepG2 Assay for human Estrogen Receptor (ESR1) (AID 2283780)
# Sequence of Estrogen receptor (Homo sapiens) (P03372 whole entry, looked up, the tested form may be a part): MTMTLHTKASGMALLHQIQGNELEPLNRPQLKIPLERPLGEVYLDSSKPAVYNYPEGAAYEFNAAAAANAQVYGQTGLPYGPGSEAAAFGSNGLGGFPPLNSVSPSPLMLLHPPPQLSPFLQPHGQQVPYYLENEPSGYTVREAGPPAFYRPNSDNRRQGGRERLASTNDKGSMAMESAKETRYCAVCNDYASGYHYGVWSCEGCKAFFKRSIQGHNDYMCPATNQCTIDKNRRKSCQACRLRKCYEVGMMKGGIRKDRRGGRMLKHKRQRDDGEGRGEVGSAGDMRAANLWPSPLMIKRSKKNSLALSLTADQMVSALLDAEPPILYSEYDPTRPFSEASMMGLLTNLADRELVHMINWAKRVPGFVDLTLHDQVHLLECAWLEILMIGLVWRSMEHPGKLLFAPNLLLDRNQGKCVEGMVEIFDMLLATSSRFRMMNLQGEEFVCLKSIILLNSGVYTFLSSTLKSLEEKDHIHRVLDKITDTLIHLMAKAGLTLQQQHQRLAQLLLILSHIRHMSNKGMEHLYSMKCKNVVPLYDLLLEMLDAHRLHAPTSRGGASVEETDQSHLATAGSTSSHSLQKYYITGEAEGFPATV
# Procedure, shortened: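 Reporter transcripts from multiplexed GAL4-UAS units driven by NR-Gal4 chimeras in transiently transfected HepG2 were measured by RT-PCR with capillary electrophoresis 24 h post-dose, with 3 nM 6-alpha-fluorotestosterone present; gain-of-signal relative to DMSO.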
# [2] = test system: turtle Estrogen Receptor (ESR1), gene 101933533; assay: ATG_trERa_XSP1: Attagene TRANS-FACTORIAL Multi-Species (XSP1) HepG2 Assay for turtle Estrogen Receptor (ESR1) (AID 2283781)
# Procedure, shortened: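 Cell-based chimeric NR-Gal4 transactivation; HepG2; 24 h dosing; mRNA reporter detected by RT-PCR and capillary electrophoresis fluorescence.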
# [3] = molecular target: Estrogen receptor beta (Homo sapiens) (UniProt Q92731); assay: ATG_hERb_XSP1: Attagene TRANS-FACTORIAL Multi-Species (XSP1) HepG2 Assay for human Estrogen Receptor (ESR2) (AID 2283788)
# Procedure, shortened: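 Multiplexed trans-activation in transfected HepG2: ERβ-Gal4 reporter transcripts after 24 h treatment, detected by RT-PCR plus capillary electrophoresis.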
# [4] = molecular target: GAL4 Transcription Factor (Internal Marker), GAL4 (gene 855828) (UniProt P04386); assay: ATG_GAL4_XSP1: Attagene TRANS-FACTORIAL Multi-Species (XSP1) HepG2 Assay for GAL4 Transcription Factor (Internal Marker) (AID 2283789)
# Sequence of GAL4 Transcription Factor (Internal Marker), GAL4 (gene 855828) (P04386 whole entry, looked up, the tested form may be a part): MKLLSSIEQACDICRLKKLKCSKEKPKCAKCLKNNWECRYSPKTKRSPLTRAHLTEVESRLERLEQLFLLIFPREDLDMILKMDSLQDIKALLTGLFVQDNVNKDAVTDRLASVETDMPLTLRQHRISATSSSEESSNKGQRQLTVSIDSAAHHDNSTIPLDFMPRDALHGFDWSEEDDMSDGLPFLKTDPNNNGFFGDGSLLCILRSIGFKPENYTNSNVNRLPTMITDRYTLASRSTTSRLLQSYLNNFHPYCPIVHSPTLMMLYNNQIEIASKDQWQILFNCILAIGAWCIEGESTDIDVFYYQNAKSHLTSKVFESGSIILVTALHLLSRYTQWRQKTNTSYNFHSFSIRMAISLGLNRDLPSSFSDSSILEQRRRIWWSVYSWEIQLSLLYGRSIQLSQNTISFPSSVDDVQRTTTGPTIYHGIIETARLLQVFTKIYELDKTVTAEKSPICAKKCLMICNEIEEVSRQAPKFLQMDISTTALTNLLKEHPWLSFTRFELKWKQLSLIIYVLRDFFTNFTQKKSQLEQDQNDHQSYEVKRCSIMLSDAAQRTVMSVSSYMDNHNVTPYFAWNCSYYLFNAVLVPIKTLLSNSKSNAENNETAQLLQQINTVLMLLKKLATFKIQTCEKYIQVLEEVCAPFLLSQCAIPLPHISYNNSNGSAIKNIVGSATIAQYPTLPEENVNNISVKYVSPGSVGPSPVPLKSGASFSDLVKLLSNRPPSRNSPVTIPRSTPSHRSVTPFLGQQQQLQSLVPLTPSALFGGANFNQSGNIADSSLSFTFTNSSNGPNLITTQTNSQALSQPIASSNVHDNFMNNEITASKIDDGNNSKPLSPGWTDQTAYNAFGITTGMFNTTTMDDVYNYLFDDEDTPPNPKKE
# Procedure, shortened: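 This background-control endpoint measures GAL4-driven reporter mRNA via RT-PCR and capillary electrophoresis of labelled fragments. Transiently transfected HepG2 cells were treated 24 h, with 3 nM 6-alpha-fluorotestosterone included, and gain-of-signal was fitted against DMSO.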
# [5] = ATG_M_19_XSP1: Attagene TRANS-FACTORIAL Multi-Species (XSP1) HepG2 Assay for M19 Transcription Factor (Internal Marker) (AID 2283798)
# Procedure, shortened: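 Readout is reporter mRNA induction quantified via RT-PCR, 6-FAM labeling, HpaI digestion and capillary electrophoresis, fitted in the positive direction versus DMSO baseline. Transfected HepG2 cells exposed 24 h, medium including 3 nM 6-alpha-fluorotestosterone.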
# [6] = ATG_M_32_XSP1: Attagene TRANS-FACTORIAL Multi-Species (XSP1) HepG2 Assay for M32 Transcription Factor (Internal Marker) (AID 2283799)
# Procedure, shortened: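 Reporter transcripts from the M32 internal-control unit measured by RT-PCR, FAM labelling, HpaI digestion and capillary electrophoresis after 24 h compound exposure of transfected HepG2, 3 nM 6-alpha-fluorotestosterone included; DMSO baseline, positive-direction fit.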
# [7] = molecular target: Peroxisome proliferator-activated receptor gamma (Homo sapiens) (UniProt P37231); assay: ATG_hPPARg_XSP1: Attagene TRANS-FACTORIAL Multi-Species (XSP1) HepG2 Assay for human Peroxisome Proliferator-activated Receptor gamma (PPARg) (AID 2283800)
# Procedure, shortened: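 Reporter mRNA induction, measured by RT-PCR with capillary electrophoresis 24 h after dosing, scored as gain over DMSO. Transfected HepG2 cells express exogenous NR-Gal4 chimeras driving GAL4-UAS reporters; medium includes 3 nM 6-alpha-fluorotestosterone.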
# [8] = test system: zebrafish Peroxisome Proliferator-activated Receptor gamma (PPARg), gene 557037; assay: ATG_zfPPARg_XSP1: Attagene TRANS-FACTORIAL Multi-Species (XSP1) HepG2 Assay for zebrafish Peroxisome Proliferator-activated Receptor gamma (PPARg) (AID 2283801)
# Procedure, shortened: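 Trans-activation readout of chimeric zebrafish PPARg–GAL4 in transiently transfected human HepG2 cells, 24 h chemical exposure (medium includes 3 nM 6-alpha-fluorotestosterone). Reporter transcripts measured by RT-PCR and capillary electrophoresis, fitted as gain over DMSO.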
# [9] = molecular target: mouse Peroxisome Proliferator-activated Receptor gamma (PPARg), Pparg (gene 19016) (UniProt P37238); assay: ATG_mPPARg_XSP1: Attagene TRANS-FACTORIAL Multi-Species (XSP1) HepG2 Assay for mouse Peroxisome Proliferator-activated Receptor gamma (PPARg) (AID 2283802)
# Sequence of mouse Peroxisome Proliferator-activated Receptor gamma (PPARg), Pparg (gene 19016) (P37238 whole entry, looked up, the tested form may be a part): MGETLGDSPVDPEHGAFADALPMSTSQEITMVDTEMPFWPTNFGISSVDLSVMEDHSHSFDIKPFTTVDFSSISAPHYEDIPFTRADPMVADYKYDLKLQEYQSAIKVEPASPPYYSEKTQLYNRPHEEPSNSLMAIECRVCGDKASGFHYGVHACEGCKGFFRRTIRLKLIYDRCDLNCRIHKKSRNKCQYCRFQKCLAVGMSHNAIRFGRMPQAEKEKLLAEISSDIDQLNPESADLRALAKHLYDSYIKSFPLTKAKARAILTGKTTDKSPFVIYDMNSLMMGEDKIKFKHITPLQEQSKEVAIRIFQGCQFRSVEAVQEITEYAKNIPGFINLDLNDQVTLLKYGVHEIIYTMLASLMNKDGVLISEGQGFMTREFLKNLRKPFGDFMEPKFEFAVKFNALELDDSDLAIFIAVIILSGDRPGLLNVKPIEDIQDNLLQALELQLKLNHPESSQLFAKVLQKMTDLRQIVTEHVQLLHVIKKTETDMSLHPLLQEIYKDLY
# Procedure, shortened: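 Readout is reporter mRNA induction, measured by RT-PCR with 6-FAM labelling, HpaI digestion and capillary electrophoresis, 24 h post-dose relative to DMSO. Transient multi-reporter transfection of human HepG2 with mouse PPARg–GAL4 fusion; 3 nM 6-alpha-fluorotestosterone included.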
# [10] = molecular target: Nuclear receptor subfamily 1 group I member 2 (Mus musculus) (UniProt O54915); assay: ATG_mPXR_XSP1: Attagene TRANS-FACTORIAL Multi-Species (XSP1) HepG2 Assay for mouse Pregnane X Receptor (PXR) (AID 2283803)
# Sequence of Nuclear receptor subfamily 1 group I member 2 (Mus musculus) (O54915 whole entry, looked up, the tested form may be a part): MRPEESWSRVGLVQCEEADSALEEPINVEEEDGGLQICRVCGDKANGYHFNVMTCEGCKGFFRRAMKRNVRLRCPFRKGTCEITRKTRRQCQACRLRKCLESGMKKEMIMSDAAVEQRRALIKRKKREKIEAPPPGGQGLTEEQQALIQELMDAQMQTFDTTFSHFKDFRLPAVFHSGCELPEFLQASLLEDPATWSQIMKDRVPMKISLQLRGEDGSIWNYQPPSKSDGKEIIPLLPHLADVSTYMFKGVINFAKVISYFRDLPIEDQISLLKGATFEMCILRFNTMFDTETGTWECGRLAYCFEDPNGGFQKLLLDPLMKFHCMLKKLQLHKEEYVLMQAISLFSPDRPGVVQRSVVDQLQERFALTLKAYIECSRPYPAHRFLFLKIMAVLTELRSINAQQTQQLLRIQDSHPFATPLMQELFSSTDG
# Procedure, shortened: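 Transiently transfected HepG2 cells expressing a receptor-Gal4 chimera drive a GAL4-UAS reporter; 3 nM 6-alpha-fluorotestosterone included. Reporter mRNA read 24 h post-dose by RT-PCR and capillary electrophoresis; gain of signal relative to DMSO.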
# [11] = molecular target: human Thyroid hormone Receptor alpha (TRa), THRA (gene 7067) (UniProt P10827); assay: ATG_hTRa_XSP1: Attagene TRANS-FACTORIAL Multi-Species (XSP1) HepG2 Assay for human Thyroid hormone Receptor alpha (TRa) (AID 2283805)
# Sequence of human Thyroid hormone Receptor alpha (TRa), THRA (gene 7067) (P10827 whole entry, looked up, the tested form may be a part): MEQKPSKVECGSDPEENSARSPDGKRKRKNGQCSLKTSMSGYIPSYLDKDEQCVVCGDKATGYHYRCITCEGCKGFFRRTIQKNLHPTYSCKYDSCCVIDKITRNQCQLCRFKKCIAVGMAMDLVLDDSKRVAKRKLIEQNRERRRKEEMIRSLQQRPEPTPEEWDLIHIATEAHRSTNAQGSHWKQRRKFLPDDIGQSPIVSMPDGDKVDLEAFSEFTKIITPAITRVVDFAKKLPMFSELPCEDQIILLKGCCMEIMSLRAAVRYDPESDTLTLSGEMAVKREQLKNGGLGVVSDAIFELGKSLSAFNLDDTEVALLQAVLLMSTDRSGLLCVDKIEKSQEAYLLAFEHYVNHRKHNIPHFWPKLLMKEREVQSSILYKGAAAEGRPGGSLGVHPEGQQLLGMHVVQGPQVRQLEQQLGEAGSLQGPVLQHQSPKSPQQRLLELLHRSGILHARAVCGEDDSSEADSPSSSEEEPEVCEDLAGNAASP
# Procedure, shortened: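 Reporter transcripts from the human TRa-Gal4 TRANS unit quantified by RT-PCR, fluorescent labeling and capillary electrophoresis after 24 hours of chemical exposure in transfected HepG2 cells; medium contains 3 nM 6-alpha-fluorotestosterone. Positive direction fit against DMSO.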
# [12] = test system: turtle Thyroid Hormone Receptor, alpha (TRa), gene 101949057; assay: ATG_trTRa_XSP1: Attagene TRANS-FACTORIAL Multi-Species (XSP1) HepG2 Assay for turtle Thyroid Hormone Receptor, alpha (TRa) (AID 2283806)
# Procedure, shortened: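 After 24 h chemical exposure, reporter transcripts were measured by RT-PCR with fluorescent primer extension, HpaI digestion and capillary electrophoresis. Cells were transiently transfected HepG2 expressing exogenous NR-Gal4 chimeras; medium contained 3 nM 6-alpha-fluorotestosterone; fitted upward relative to DMSO.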
# [13] = molecular target: zebrafish Thyroid Hormone Receptor alpha (TRa), thraa (gene 30670) (UniProt Q98867); assay: ATG_zfTRa_XSP1: Attagene TRANS-FACTORIAL Multi-Species (XSP1) HepG2 Assay for zebrafish Thyroid Hormone Receptor alpha (TRa) (AID 2283807)
# Sequence of zebrafish Thyroid Hormone Receptor alpha (TRa), thraa (gene 30670) (Q98867 whole entry, looked up, the tested form may be a part): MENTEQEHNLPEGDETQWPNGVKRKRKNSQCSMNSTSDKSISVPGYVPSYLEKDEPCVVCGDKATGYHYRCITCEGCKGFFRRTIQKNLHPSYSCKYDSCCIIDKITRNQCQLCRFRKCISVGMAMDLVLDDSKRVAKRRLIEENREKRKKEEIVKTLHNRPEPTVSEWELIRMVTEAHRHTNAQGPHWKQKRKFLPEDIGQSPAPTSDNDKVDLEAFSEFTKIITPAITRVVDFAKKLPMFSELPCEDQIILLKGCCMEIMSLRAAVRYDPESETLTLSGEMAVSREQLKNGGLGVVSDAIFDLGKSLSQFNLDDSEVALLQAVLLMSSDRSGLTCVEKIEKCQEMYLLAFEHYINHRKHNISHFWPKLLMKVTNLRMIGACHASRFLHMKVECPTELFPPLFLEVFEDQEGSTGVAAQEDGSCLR
# Procedure, shortened: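 Reporter transcripts driven by a chimeric zebrafish TRa–Gal4 protein were measured by RT-PCR with fluorescent labelling and capillary electrophoresis. These came from transiently transfected HepG2 cells after 24 h chemical exposure, with 3 nM 6-alpha-fluorotestosterone added; baseline was DMSO.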
# [14] = STM_H9_NormalizedViability: Cytotoxicity Assessment at 120 hours in the Stemina devTOX quickPredict H9 human embryonic stem cell (hESC)-based Assay (AID 2283784)
# Procedure, shortened: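 Viability of the cell layer was taken from live-cell protease cleavage of a fluorogenic substrate after compound exposure of undifferentiated H9 stem cells, with replenishment each 24h. Fluorescence was normalized to vehicle (0.1% DMSO).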
# AR (gene 367) [15] = molecular target: AR (gene 367) (UniProt P10275); assay: ACEA_AR_agonist_80hr: ACEA Biosciences xCELLigence Real-Time Cell Analysis on Androgen Receptor Agonism for Proliferation (AID 2283783);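 further: hits increase impedance growth signal above DMSO baseline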
# Sequence of AR (gene 367) (P10275 whole entry, looked up): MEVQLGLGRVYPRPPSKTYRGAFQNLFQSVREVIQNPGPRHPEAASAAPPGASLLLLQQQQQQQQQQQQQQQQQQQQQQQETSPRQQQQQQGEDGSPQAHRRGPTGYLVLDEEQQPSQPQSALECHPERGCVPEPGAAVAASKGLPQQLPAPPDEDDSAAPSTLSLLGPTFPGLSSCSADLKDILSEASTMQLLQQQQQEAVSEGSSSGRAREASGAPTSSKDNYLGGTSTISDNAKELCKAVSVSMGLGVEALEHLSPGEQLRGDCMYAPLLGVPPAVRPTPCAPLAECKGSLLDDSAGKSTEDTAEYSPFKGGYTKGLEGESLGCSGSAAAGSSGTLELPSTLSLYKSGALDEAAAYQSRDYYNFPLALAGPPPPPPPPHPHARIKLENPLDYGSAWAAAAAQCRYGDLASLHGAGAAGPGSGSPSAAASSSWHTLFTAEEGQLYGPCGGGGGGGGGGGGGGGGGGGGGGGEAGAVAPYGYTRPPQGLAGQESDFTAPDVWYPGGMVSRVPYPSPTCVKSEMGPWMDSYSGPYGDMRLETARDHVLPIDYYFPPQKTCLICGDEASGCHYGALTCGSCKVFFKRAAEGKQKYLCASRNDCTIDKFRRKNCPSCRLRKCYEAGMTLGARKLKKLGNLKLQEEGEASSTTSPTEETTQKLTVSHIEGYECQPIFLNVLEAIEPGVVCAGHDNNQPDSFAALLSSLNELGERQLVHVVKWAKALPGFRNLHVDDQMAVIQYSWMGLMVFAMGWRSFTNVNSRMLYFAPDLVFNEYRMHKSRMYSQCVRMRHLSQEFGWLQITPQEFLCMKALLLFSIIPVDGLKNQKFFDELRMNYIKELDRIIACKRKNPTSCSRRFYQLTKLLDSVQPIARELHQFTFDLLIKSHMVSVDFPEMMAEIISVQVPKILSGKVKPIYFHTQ
# Procedure, shortened: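 Real-time cell-growth kinetics were recorded by electrode impedance in 22Rv1 cells exposed to test chemicals up to 100 uM final; the 80 h timepoint served as the readout, fitted upward relative to DMSO controls, in biological duplicate.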
# AR (gene 367) [16] = molecular target: AR (gene 367) (UniProt P10275); assay: ACEA_AR_antagonist_80hr: ACEA Biosciences xCELLigence Real-Time Cell Analysis on Androgen Receptor Antagonism for Proliferation (AID 2283787);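 further: 22Rv1 human prostate cancer cells with growth followed by electrical impedance; hits lower the impedance growth signal relative to DMSO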
# Procedure, shortened: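 Using 22Rv1 cells held in assay medium, we dosed compounds (100 uM maximum final, 1:4 serial, eight points, 0.5% DMSO at top) and recorded cell-electrode impedance; the 80 hr timepoint was analyzed against DMSO.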
# [17] = ATG_M_06_XSP1: Attagene TRANS-FACTORIAL Multi-Species (XSP1) HepG2 Assay for M06 Transcription Factor (Internal Marker) (AID 2283790)
# Procedure, shortened: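 This background-control readout tracks M06 reporter mRNA, measured by RT-PCR and capillary electrophoresis. HepG2 cells transiently carrying the GAL4-UAS reporter panel were dosed for 24 h with 3 nM 6-alpha-fluorotestosterone added for partial AR stimulation; increases were scored relative to DMSO.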
# [18] = ATG_M_61_XSP1: Attagene TRANS-FACTORIAL Multi-Species (XSP1) HepG2 Assay for M61 Transcription Factor (Internal Marker) (AID 2283797)
# Procedure, shortened: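 Background-control readout: reporter transcripts measured by RT-PCR and capillary electrophoresis 24 h after dosing transiently transfected HepG2 multi-reporter cells, with 3 nM 6-alpha-fluorotestosterone present. Fitted in the positive direction relative to DMSO.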
# [19] = molecular target: frog Thyroid hormone Receptor alpha (TRa), thra-a (gene 397942) (UniProt P15204); assay: ATG_frTRa_XSP1: Attagene TRANS-FACTORIAL Multi-Species (XSP1) HepG2 Assay for frog Thyroid hormone Receptor alpha (TRa) (AID 2283804)
# Sequence of frog Thyroid hormone Receptor alpha (TRa), thra-a (gene 397942) (P15204 whole entry, looked up, the tested form may be a part): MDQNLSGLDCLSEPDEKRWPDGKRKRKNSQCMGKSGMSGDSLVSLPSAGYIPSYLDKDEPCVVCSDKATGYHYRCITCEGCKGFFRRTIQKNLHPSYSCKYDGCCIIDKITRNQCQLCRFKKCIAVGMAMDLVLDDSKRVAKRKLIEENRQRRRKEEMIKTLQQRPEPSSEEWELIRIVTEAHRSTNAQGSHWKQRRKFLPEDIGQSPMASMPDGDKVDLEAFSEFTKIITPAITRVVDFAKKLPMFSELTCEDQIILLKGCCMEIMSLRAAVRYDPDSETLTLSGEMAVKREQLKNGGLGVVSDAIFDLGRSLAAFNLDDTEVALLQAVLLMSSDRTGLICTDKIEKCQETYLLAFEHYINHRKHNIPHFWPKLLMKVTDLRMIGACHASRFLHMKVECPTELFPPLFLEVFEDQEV
# Procedure, shortened: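 Reporter transcript induction, measured by RT-PCR with 6-FAM labelling and capillary electrophoresis, 24 hr after dosing transiently transfected HepG2 cells expressing a frog TRa-GAL4 fusion; medium contained 3 nM 6-alpha-fluorotestosterone; increase over DMSO scored.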
compound,measurement,setting,value
CC(C)(c1ccccc1)c1ccc(O)cc1,AC50,[1],0.3 µM (active)
same,AC50,[2],0.412 µM (active)
same,AC50,[3],0.227 µM (active)
same,outcome,[4],inactive
same,outcome,[5],inactive
same,outcome,[6],inactive
same,outcome,[7],inactive
same,outcome,[8],inactive
same,outcome,[9],inactive
same,outcome,[10],inactive
same,outcome,[11],inactive
same,outcome,[12],inactive
same,outcome,[13],inactive
Cc1cc(O)ccc1Cl,outcome,[14],inactive
CCCCCCCCCC[N+](C)(C)CCCCCCCCCC,AC50,[14],2.5 µM (active)
CCOC(=O)C(O)(c1ccc(Cl)cc1)c1ccc(Cl)cc1,outcome,AR (gene 367) [15],inactive
same,AC50,AR (gene 367) [16],19.2 µM (active)
CC(C)(O)C(=O)Nc1ccc([N+](=O)[O-])c(C(F)(F)F)c1,outcome,[1],inactive
same,outcome,AR (gene 367) [15],inactive
same,outcome,[17],inactive
same,outcome,[18],inactive
same,outcome,[8],inactive
same,outcome,[10],inactive
same,outcome,[19],inactive
same,AC50,[11],50 µM (active)
same,AC50,[12],30.6 µM (active)
same,outcome,[13],inactive
c1ccc(-c2ccccc2)cc1,outcome,AR (gene 367) [16],inactive
